Compound activity from PubChem BioAssay.
KKLEB cytotox: CF airway cell cytotoxicity counter-screen. activity change (cytotoxicity), % at 5 µM. KKLEB CF airway cells viability, ATPlite luminescence, overnight; active compounds read low; cells stimulated with P. aeruginosa culture filtrate. hit rate 0.36% among 360,000. AID 602141;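 active means corrected activity change at or below -50% at 5 µM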
Peg3 prom inh: reduces Peg3 promoter-driven luciferase expression in HeLa | HeLa PEG-Prom luciferase reporter, luminescence, overnight | inhibition, % at 20 µM | hit rate 1.7% among 360,000 | AID 588405;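 active means inhibition of at least 50% at 20 µM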
HIF-2a block: HIF-2a inhibition; inhibition, % at 18.8 µM; 786-0 RCC cells HIF-2a reporter, luciferase luminescence, overnight; hit rate 0.72% among 360,000;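 active means inhibition of the luminescence signal of 40% or more relative to plate controls, in a single-dose primary screen at 18.75 µM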
CHOP inhibitor: blocks CHOP induction under ER stress. hit rate 3.8% among 220,000. AID 2732. CHO-K1 CHOP-promoter luciferase, tunicamycin-induced, 15-18 h. inhibition, % at 10 µM;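 active means compounds that reduced the stress-induced luciferase reporter signal by more than about 70% of percent inhibition, limit read from the data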;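 further: 0% = tunicamycin plus vehicle and 100% = wells without tunicamycin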
CF NFkB inh: inhibitors of cystic fibrosis induced NF-kB | KKLEB NF-kB-GFP reporter, PAF-induced, GFP fluorescence overnight | inhibition, % at 5 µM | hit rate 0.86% among 360,000;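 active means at least 50% inhibition at 5 µM, scaled per plate between neutral and stimulator controls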;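 further: PAF is a Pseudomonas aeruginosa culture filtrate used as stimulus; plate controls were PAF-stimulated DMSO wells for no effect and unstimulated DMSO wells for full effect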
TRPM1 prom inh: reduces MITF-dependent TRPM1 promoter luciferase signal | AID 488899 | hit rate 0.83% among 330,000 | SK-MEL-5 TRPM1 promoter luciferase, 24 h | inhibition, % at 12.5 µM;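 active means mean inhibition across replicates of 60% or more, whatever share of single replicates reaches that level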
* hit, by the source's call; . = no result given. Compounds with a hit are over-represented: about 4.3% of the library has one in this group of screens.

SMILES	KKLEB cytotox	Peg3 prom inh	HIF-2a block	CHOP inhibitor	CF NFkB inh	TRPM1 prom inh
CN1/C(=C\C=C2C(=O)NC(=O)NC2=O)C(C)(C)c2ccccc21	-11.2	10.2	3.3	16.4	2.9	-13.2
COc1cc2[nH]c(C(=O)N3CCC4(CC3)OCCO4)cc2c(OC)c1OC	22.0	-54.5	-4.4	.	-13.3	-4.6
O=[N+]([O-])c1ccc(Cl)c([N+](=O)[O-])c1	-16.6	58.2*	7.3	.	58.3*	43.3
CCOC(=O)c1c(C)n(Cc2ccco2)c2ccc(OC)cc12	-7.4	-7.9	9.4	45.4	0.7	12.8
COc1ccc(CCn2c(O)c(C=Nc3ccc(F)cc3)c(=O)[nH]c2=O)cc1OC	2.3	15.7	21.1	21.0	-8.7	.
Cc1ccc(OCCn2cccc2/C=C2/C(=O)NC(=O)N(Cc3ccco3)C2=O)cc1	9.5	-88.5	-81.9	-17.2	-33.4	-41.7
COC(=O)c1cn(Cc2ccc(F)cc2)c2ccccc12	-0.3	4.0	-5.3	.	-6.0	.
Cc1ccc(C2=NC(C)(C)N3C2C3c2ccc([N+](=O)[O-])cc2)cc1 (stereo unspecified)	1.1	8.2	16.8	70.3*	0.0	-8.6
CC(C)(C)n1nnnc1C(C1CC1)N1CCC(n2c(=O)[nH]c3ccccc32)CC1 (stereo unspecified)	1.7	22.6	-1.9	.	-3.0	.
CC12CCC(O)CC1CCC1C2CCC2(C)C(C3=CC(=O)OC3)C(O)CC12O (stereo unspecified)	-48.8	94.1*	15.6	.	71.4*	27.8
N#CCP(=S)(c1ccccc1)c1ccccc1	4.8	21.3	23.7	23.0	14.4	-6.6
COc1ccccc1N1CCN(Cc2ccc(Br)s2)CC1	5.6	15.0	12.8	58.6	-16.6	1.0
CCCNC(=O)c1c(N)n(Cc2ccc3c(c2)OCO3)c2nc3ccccc3nc12	-64.5*	41.4	11.2	75.2*	51.0*	-1.4
O=C1NC(=O)C(=Cc2c(Cl)cccc2Cl)C(=O)N1	-37.6	14.7	26.0	.	58.8*	23.0
CC(O)C1C=CC=CC(=O)OC2CC3OC4C5OC5(C)C(O)CC4(COC(=O)C(O)C(C)CCO1)C2(C)C31CO1 (stereo unspecified)	-13.4	104.9*	65.7*	.	83.0*	79.2*
C[C@]12CC[C@@H](O)CC1CC[C@@H]1[C@@H]2CC[C@]2(C)C(=O)CC[C@@H]12 (stereo partly specified)	.	.	.	-2.3	.	.
CC(=O)OC1CC(OC2C(O)CC(OC3C(O)CC(OC4CCC5(C)C(CCC6C5CC(O)C5(C)C(C7=CC(=O)OC7)CCC65O)C4)OC3C)OC2C)OC(C)C1OC1OC(CO)C(O)C(O)C1O (stereo unspecified)	-48.1	94.7*	87.2*	.	86.5*	70.3*
Clc1ccc(C(c2ccc(Cl)cc2)n2cc[n+](CC(OCc3ccc(Cl)cc3Cl)c3ccc(Cl)cc3Cl)c2)cc1 (stereo unspecified)	8.4	101.7*	97.1*	-24.4	55.7*	102.7*
COc1ccc2c(c[n+](C)c3c4cc5c(cc4ccc23)OCO5)c1OC	.	.	.	-25.4	.	.
Fc1cccc(CCNCc2ccccn2)c1	-1.5	-5.5	-1.8	-18.3	-5.5	5.5
BrCC(Br)(Br)Br	9.3	3.6	-0.7	.	-10.5	11.8
COc1ccc2[nH]c(C)c(CCNCc3cn(C)c4ccccc34)c2c1	-19.4	87.1*	8.6	.	39.4	47.0
CN(C)c1ccc(/C=C/[N+](=O)[O-])cc1	0.3	-16.9	11.1	-74.0	3.6	5.6
Cc1cc(NC(=O)CCl)no1	-0.4	17.2	13.6	-2.6	-23.1	23.7
CCOC(=O)c1c(N)n(CCCOC(=O)c2ccco2)c2nc3ccccc3nc12	-3.0	5.7	-12.6	.	17.4	88.6*
SMILES	KKLEB cytotox	Peg3 prom inh	HIF-2a block	CHOP inhibitor	CF NFkB inh	TRPM1 prom inh
CCOc1cc(CNCCc2c[nH]c3ccccc23)cc(Cl)c1OC	-0.5	62.5*	22.9	89.5*	7.6	3.7
Cc1cc(OC(=O)c2ccco2)c2c3c(c(=O)oc2c1)CCCC3	2.4	-21.7	-29.7	75.7*	-6.5	-1.9
COCCCn1c(N)c(C(=O)OCCOC)c2nc3ccccc3nc21	-4.1	27.1	-4.1	-19.2	0.2	12.3
CC(=O)OC1CC2OC3C=C(C)CCC3(C)C1(C)C21CO1 (stereo unspecified)	-19.2	107.8*	71.9*	.	93.4*	.
Cc1cccc(C)c1NC1=NCCCCS1	8.1	10.0	18.8	22.9	-6.4	7.1
COc1ccc(-n2nnnc2C(c2cc3ccccc3o2)N2CCC(n3c(=O)[nH]c4ccccc43)CC2)cc1 (stereo unspecified)	-14.8	91.6*	-5.3	.	11.2	.
O=C1NC(=O)N(Cc2ccc(F)cc2)C(=O)/C1=C\c1ccoc1	-9.0	10.4	12.5	-52.5	3.5	-2.7
Cc1ccc2cc(C=C(C#N)C#N)c(Cl)nc2c1	-19.7	16.1	8.7	60.4	40.6	40.6
C=C1[C@@H](C)[C@H]2[C@H](Cc3ccccc3)NC(=O)[C@]23OC(=O)/C=C/[C@H](O)CCC[C@@H](C)C/C=C/[C@H]3[C@@H]1O	-36.9	64.5*	-14.9	-61.4	81.1*	13.9
OC(c1cccc(Cl)c1)(c1cccc(Cl)c1)C1CN2CCC1CC2 (stereo unspecified)	-10.3	96.4*	11.3	43.4	17.5	-1.4
NC(N)=N/N=C/c1ccc(N(c2ccccc2)c2ccccc2)cc1	-0.3	104.7*	94.7*	.	-5.3	101.5*
COc1cc2c(c(OC)c1OC)-c1ccc(O)c(=O)cc1C(NC(C)=O)CC2 (stereo unspecified)	-17.7	-34.1	-7.9	.	53.8*	51.4
CC12CC[C@H]3[C@@H](CCC4(O)C[C@H](O)CCC34/C=N/NC(=O)Cc3ccccc3)C1(O)CCC2C1=CC(=O)OC1 (stereo partly specified)	5.0	18.8	2.2	-5.3	8.7	1.9
C=C(C)[C@H]1Cc2c(ccc3c2O[C@@H]2COc4cc(OC)c(OC)cc4[C@@H]2C3=O)O1	.	.	.	27.4	.	.
COc1ccc(-c2cc(-c3ccccc3)[n+](C)c(-c3ccccc3)c2)cc1	-14.6	34.2	16.5	-14.2	20.2	65.9*
C=C(C=O)C[C@@H]1C[C@H](O)C2OC3C[C@]4(C)OC5/C=C\CC6OC7C(CC=CCC6OC5CCCC4OC3CC2O1)OC1CC2OC3CC(=O)OC3C[C@@H](C)C[C@@]2(C)OC1C[C@@H]7C (stereo partly specified)	.	.	.	107.0*	.	.
O=C1NCN(c2ccccc2)C12CCN(CC1COc3ccccc3O1)CC2 (stereo unspecified)	.	.	.	-3.9	.	.
CCCCCCn1c(=O)c(C(=O)Nc2cccc(C)n2)c(O)c2ccccc21	-16.3	23.6	8.0	.	8.4	0.7
CCCNC(=O)c1c(N)n(Cc2ccco2)c2nc3ccccc3nc12	.	.	.	83.0*	.	.
CCCN(CCC)[C@H]1CCc2c(F)ccc(O)c2C1	.	.	.	-4.2	.	.
NS(=O)(=O)c1ccc(N=Cc2c(O)n(C3CCCCC3)c(=O)n(C3CCCCC3)c2=O)cc1	-5.2	16.0	11.2	112.0*	9.7	9.1
